Screens: PubChem BioAssay, National Center for Advancing Translational Sciences (NCATS)
p53ts 39C kill = kills p53ts cells at the nonpermissive temperature | H1299-p53A138V viability at 39C, ATP luminescence, 24 h | Potency, µM (top dose mostly 46.1 µM), without a hit: top-dose activity change, negative = cell killing, usual class: cytotoxic | 130,000 compounds, 1.5% hits | AID 902; note: % is set by controls: 0 for no effect and ±100 for the full control effect; nearly all actives have a fitted effect of over 55% in size
p53ts 32C tox = p53ts cell cytotoxicity, permissive temperature; 130,000 compounds, 0.93% hits; Potency, µM (highest dose often 46.1 µM), for the others: top-dose activity change, negative = cytotoxicity, most hits filed as cytotoxic; H1299-p53A138V at 32C, ATP luminescence viability, 24 h;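 note: 0% = DMSO and -100% = full killing by reference compound; nearly all actives have a fitted effect of over 55% in size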
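H1299-p53 A138V cells (temperature-sensitive p53) exposed 24 h to up to 46 uM compound at 32C, where p53 is wild-type in conformation. Viability read as ATP luminescence and normalised to DMSO and 100 uM tamoxifen. AC50 fitted with the Hill equation.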
Imprint erasure = inducers of genomic imprint erasure in mouse ES cells | 110,000 compounds, 0.02% hits | Potency, µM (series often up to 60.7 µM), inactives show at the top dose activity change, positive = activation, hits mostly activators | mouse ES Peg3-LacZ reporter, beta-gal luminescence, 40 h
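Each well holds 300 Peg3LacZ-Neo (maternal) female ES cells incubated 40 h at 37C, 5% CO2. LacZ is measured by BetaGlo luminescence, with AC50 and maximum efficacy derived from dose-response curves.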
Numbers without * were called inactive; ? = inconclusive; · = no result given; [ ] = another dose, or the depositor's remark. Most compounds without a hit are left out; they make up all but 1.6% or so of the library. Calls come from the whole dose curve; as a rule, active = well fitted curve in the direction sought with a large enough effect; inconclusive = small, poorly fitted or top-dose-only effect, or another doubt; inactive = no such curve, though single readings can be large; an effect the other way counts as inactive or inconclusive. Potency is the fitted concentration of half-maximal effect.

SMILES | p53ts 39C kill | p53ts 32C tox | Imprint erasure
O=c1c2c(nc3cc(-c4ccc(F)cc4)[nH]n13)CCCC2 | 10µM* | 12.6µM* | -81.3%
O=C(/C=C/c1cn(CC(O)CN2CCCCCC2)c2ccccc12)c1ccc(Br)cc1 (configuration not stated) | ? | -4.0% | 9.7%[10.9 µM]
N#Cc1cccc(NC(=O)N2CCC3(CC2)CCN(C(=O)c2cnccn2)CC3)c1 | -4.6% | 12.4% | ·
NCC(=O)N[C@H](CO)C(=O)O | 0.8%[9.22 µM] | -3.4%[9.22 µM] | ?
Cc1cccc(NC(c2cccc(Cl)c2)c2ccc3cccnc3c2O)n1 (configuration not stated) | 12.6µM* | -23.8% | -29.5%[10.9 µM]
CCOC(=O)c1cnc2c(-c3ccccc3)cnn2c1N | 7.94µM* | 10µM* | -50.8%
COc1ccc(OC)c(-c2cc(C(=O)Nc3c(C)nn(Cc4ccc(C)cc4)c3C)no2)c1 | 15.1% | 4.1% | -13.1%[10.9 µM]
COc1ccc(CC(=O)N2CCN(c3ccccn3)CC2)cc1 | 11.7% | 13.7% | -10.3%
Cc1ccc(Cn2c(CO)cnc2SCC(=O)Nc2cccc(F)c2)cc1 | 33.2% | -22.4% | -19.7%[10.9 µM]
COc1cccc(C(=O)CC2(O)C(=O)Nc3ccc(Cl)cc32)c1 (configuration not stated) | -28.5% | 7.5% | 19.5%[10.9 µM]
Cc1ccccc1C(=O)OCc1cc(=O)n2nc(-c3cccs3)sc2n1 | -10.3% | -10.6% | -4.0%[10.9 µM]
COc1cc(/C=C(\C#N)c2nc3ccc(C)cc3[nH]2)ccc1OCc1ccc(C)cc1 | 3.98µM* | 15.8µM* | -23.6%[10.9 µM]
Cc1cc2c(cc3c(SCc4cccc(F)c4)nnc(C)n32)o1 | -28.3% | -5.4% | -14.6%[10.9 µM]
O=C(NC1(C(F)(F)F)C(=O)Nc2c1c(=O)[nH]c(=O)n2-c1ccc(Cl)cc1)c1ccccc1F (configuration not stated) | 10.3% | 9.3% | -10.5%[10.9 µM]
O=C(Nc1ccc(C(F)(F)F)cc1)c1cc(S(=O)(=O)NC2CCCCC2)ccc1F | 10µM* | 21.9% | -14.5%[10.9 µM]
COc1ccc(C(=O)Nc2nnc(C)s2)cc1 | 12.6µM* | 12.6µM* | -32.8%[10.9 µM]
COCCn1c(C)cc(C(=O)CSc2n[nH]c(N)n2)c1C | 4.2% | -2.3% | -10.1%
CC(=O)[C@H](CC(C)C)NC(=O)[C@@H](CC(C)C)NC(=O)[C@H](CC(C)C)NC(=O)OCc1ccccc1 | 7.9% | ? | -25.7%
Cc1cccc(Cc2c(C)nc3nc(SCC(=O)NC4CCCCC4)nn3c2C)c1 | -18.3% | 4.0% | -12.3%[10.9 µM]
Cc1cc(C)nc(SC2=CS(=O)(=O)c3ccccc32)n1 | ? | -29.6% | -26.8%
Cc1ccc(NS(=O)(=O)c2ccc3nc(-c4ccccc4)[nH]c3c2)cc1Cl | 12.6µM* | ? | -14.8%[10.9 µM]
Fc1ccc(-c2nnc(Cc3nnc(-c4ccc(F)cc4)o3)o2)cc1 | -2.4% | 5.0% | 6.9%
CCOc1ccc(C(=O)Nc2ccc3c(c2)OCO3)cc1OCC | 1.4% | 4.7% | -11.8%
O=C(Nc1cc(Cl)cc(Cl)c1)c1ccc(F)c(S(=O)(=O)NC2CCCC2)c1 | 12.6µM* | ? | -15.5%[10.9 µM]
CC1=C(c2ccc(F)cc2)S(=O)(=O)N=C1N1CCC(C(=O)NCCc2cccc(C)c2)CC1 | -21.7% | 9.7% | -6.3%[10.9 µM]
SMILES | p53ts 39C kill | p53ts 32C tox | Imprint erasure
Cn1ccc2cc3c(cc21)CCN3C(=O)Nc1cccnc1 | 10µM* | 10µM* | -30.9%
O=C(NCc1ccccc1)c1ccc2c(c1)N(Cc1cccc(Cl)c1)C(=O)c1ccccc1S2(=O)=O | 14.8% | -6.1% | -11.1%[10.9 µM]
CC(C)(C)NS(=O)(=O)c1ccc2nc(NC(=O)c3cccnc3)sc2c1 | -5.0% | 20.0% | 5.7%[10.9 µM]
COc1ccc(OC)c(NC(=O)Cn2ncc3c2-c2ccccc2OC3)c1 | 15.1% | -2.7% | -3.3%[10.9 µM]
CN(C)c1ncc2ncc(=O)n(C)c2n1 | -10.6% | -0.2% | ·
Cc1nc2ccccc2c2oc(C(=O)N3CCc4ccccc4C3)cc12 | 20µM* | ? | -31.8%
Cc1cccc(NC(=O)CSc2nnc3[nH]c(=O)cc(-c4ccccc4)n23)c1C | 1.26µM* | 2.1% | -4.5%[10.9 µM]
c1ccc(-c2cccc(N3CC[C@@]4(CCCNC4)C3)c2)cc1 | 15.8µM* | ? | ·
COc1ccc(/C=N/NC(=O)c2ccc3c(c2)OCCO3)cc1[N+](=O)[O-] | -3.6% | · | ·
O=C1CC(c2ccccc2)Cc2[nH]c(=O)c(-c3nc(-c4ccc(F)cc4)cs3)cc21 (configuration not stated) | ? | 16.9% | -21.1%[10.9 µM]
CC(C)C(=O)Nc1ccc2nc(SCC(=O)N3CCc4ccccc43)sc2c1 | -24.2% | -5.4% | -14.9%[10.9 µM]
CC(C)Oc1ccc(C(=O)NCC(c2ccc(N(C)C)cc2)N2CCc3ccccc32)cc1 (configuration not stated) | -14.2% | 7.3% | 3.9%[10.9 µM]
Cc1nnc(Sc2nc(Sc3nnc(C)s3)nc(N3CCN(C)CC3)n2)s1 | 3.98µM* | 20µM* | -24.5%
CC1(C)N=C(N)N=C(N)N1c1cccc(CSc2ccccc2)c1 | -28.8%[9.22 µM] | -8.9%[9.22 µM] | -7.3%[10.9 µM]
Cc1cc(C(=O)COC(=O)CNC(=O)c2ccco2)c(C)n1Cc1ccco1 | 16.1% | · | ·
COc1ccc(CNC(=O)Nc2cccc(C)c2)cc1 | -15.7% | -8.3% | -38.8%
O=C(NCc1ccccc1)c1nc(S(=O)(=O)Cc2ccc(F)cc2)ncc1Cl | 5.01µM* | 15.8µM* | -24.9%[10.9 µM]
Cc1c(C(=O)Nc2ccc(-c3nc4cc(Cl)ccc4o3)cc2)oc2ccccc12 | 13.8% | 8.8% | -9.6%[10.9 µM]
CCOc1ccc(CNC(=O)c2cccc(NC(=O)N3CCSc4ncccc43)c2)cc1 | -13.4% | 0.8% | 12.0%[10.9 µM]
O=C(Nc1cccc(O)c1)c1noc2c1CCc1ccccc1-2 | 2.51µM* | 3.98µM* | -54.5%[10.9 µM]
COc1ccc(OC)c2[nH]c(=O)c(CCNC(=O)c3cc4ccccc4o3)cc12 | ? | 12.6µM* | -77.2%
CC(=O)N1CCc2cc(NC(=O)c3ccc(C)cc3)ccc21 | 10µM* | 6.31µM* | -9.2%
CCOc1ccc(-n2nc3ccc(NC(=O)c4ccc(-c5cccc(Cl)c5)o4)cc3n2)cc1 | 7.94µM* | ? | -35.0%[10.9 µM]
COc1ccc(CCNC(=O)Cn2c(=O)c3cccn3c3ccccc32)cc1OC | 15.8µM* | -21.3% | -3.3%[10.9 µM]
COc1cccc(N2CCN(C(=O)c3ccc(CS(=O)c4cccc(Cl)c4)o3)CC2)c1 (configuration not stated) | -4.7% | 7.1% | -21.7%[10.9 µM]
SMILES | p53ts 39C kill | p53ts 32C tox | Imprint erasure
Cc1ccc(C2=Nc3ccccc3N(CC(=O)NCc3ccc(F)cc3)C(=O)C2)cc1C | 10µM* | -14.2% | -14.4%[10.9 µM]
CC1=C(/C=C/C(C)=C/C=C/C(C)=C/C=C/C=C(C)/C=C/C=C(C)/C=C/C2=C(C)C(=O)C(O)CC2(C)C)C(C)(C)CC(O)C1=O (configuration not stated) | 4.9% | -3.0% | 2.4%
Cc1cnc(CNc2nc(-c3ccccc3C(F)(F)F)nc3ccccc23)cn1 | -0.5% | 4.8% | -13.0%
CCCOc1ccccc1NC(=O)c1ccc(N)cc1 | -12.2% | 3.0% | -13.8%
Cc1cc(=O)[nH]c2nnc(SCC(=O)Nc3ccc(F)cc3F)n12 | 5.9% | 12.5% | 12.8%[10.9 µM]
CCOc1ccc(N(C)S(=O)(=O)c2ccc3c(c2)CCCN3C(C)=O)cc1 | ? | 1.6% | -11.0%[10.9 µM]
COc1ccc(S(=O)(=O)Nc2cccc(-c3ccc(N4CCCCC4)nn3)c2)cc1F | 12.6µM* | 12.6µM* | -12.3%[10.9 µM]
CSc1ncc(Cl)c(C(=O)NCc2ccc(C)cc2)n1 | 2.1% | 11.7% | 6.3%[10.9 µM]
CCC(=O)Nc1ccc(NC(=O)c2ccccn2)cn1 | ? | ? | -73.2%
COc1cccc2sc(N(Cc3cccnc3)C(=O)c3ccc4c(c3)OCCO4)nc12 | -12.0% | 3.2% | -6.1%[10.9 µM]
CCN(CC)CCCNC(=O)c1cc(-c2ccc(OC)c(OC)c2)on1 | -4.7% | 5.0% | -14.0%[10.9 µM]
Cc1cc(C)cc(NC(=O)c2oc3ccc4c(c3c2C)C(=O)CC(C)(C)O4)c1 | ? | ? | -32.1%[10.9 µM]
Fc1ccc(-c2cn3cc(Cc4ccccc4Cl)sc3n2)cc1 | 5.01µM* | 7.94µM* | 25.6%[10.9 µM]
Cc1ccc(Cl)cc1N(C)C(=O)c1cc2ccc3cccnc3c2[nH]1 | 25.1µM* | 19.0% | 16.9%[10.9 µM]
